Hit rate of the full screen: of about 340,000 compounds, about 2,100 (0.62%) were called active.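 Rule for the calls: active = first-screen hits whose inhibition reached a set limit at any dose in the follow-up dose series; inconclusive = inhibition above the set first-screen limit but never retested; inactive = the rest.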 These entries were drawn from the full list. Potency and affinity values are given separately.

Chain of Rac GTPase-activating protein 1 (Homo sapiens) (Q9H0H5 whole entry, looked up): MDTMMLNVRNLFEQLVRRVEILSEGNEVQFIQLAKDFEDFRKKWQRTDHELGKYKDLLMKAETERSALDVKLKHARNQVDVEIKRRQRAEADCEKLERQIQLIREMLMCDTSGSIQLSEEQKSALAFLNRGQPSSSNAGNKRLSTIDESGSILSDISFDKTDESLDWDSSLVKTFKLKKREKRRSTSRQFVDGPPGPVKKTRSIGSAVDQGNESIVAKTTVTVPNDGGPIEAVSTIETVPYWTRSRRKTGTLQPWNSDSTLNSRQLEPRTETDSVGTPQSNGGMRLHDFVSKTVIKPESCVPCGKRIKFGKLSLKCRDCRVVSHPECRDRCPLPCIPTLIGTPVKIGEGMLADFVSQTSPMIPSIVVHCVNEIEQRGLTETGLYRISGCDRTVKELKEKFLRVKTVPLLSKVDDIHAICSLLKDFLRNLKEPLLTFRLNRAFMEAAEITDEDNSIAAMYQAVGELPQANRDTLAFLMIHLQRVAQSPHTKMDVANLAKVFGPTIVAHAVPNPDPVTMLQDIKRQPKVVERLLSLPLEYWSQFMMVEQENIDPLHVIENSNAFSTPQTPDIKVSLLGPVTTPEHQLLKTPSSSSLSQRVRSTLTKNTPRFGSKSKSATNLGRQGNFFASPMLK

The assay addresses Rac GTPase-activating protein 1 (Homo sapiens) (UniProt Q9H0H5). In words: MgcRacGAP GTPase-activating activity inhibitors, confirmation, biochemical, ADP Hunter fluorescence, primary and confirmatory (AID 624330).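 Note: fluorescence reports GDP produced by GAP-driven GTP hydrolysis.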 The note with it: MgcRacGAP-stimulated Rac1 GTP hydrolysis, at 30 µM, hits give high values, GST-tagged Rac1 F28L mutant substrate.
For orientation: inhibition means the drop in the measured response relative to a control, in per cent. As to `Cc1ccccc1C(=O)OCC(=O)Nc1cccc(S(=O)(=O)N2CCCCC2)c1`, the inhibition was 11.7% (inactive).

On to `CN(C)S(=O)(=O)c1ccc(Cl)c(NC(=O)COc2ccccc2[N+](=O)[O-])c1`, for which the inhibition was 6.09% (inactive).

For `CCN(CC1CCCO1)C(=O)c1cc(COc2ccc(OC)cc2Cl)on1` (centres undefined), the inhibition is -11.4% (inactive).

In the case of `C[C@H](CO)N1C[C@H](C)[C@@H](CN(C)C(=O)Nc2ccccc2)Oc2c(NS(=O)(=O)c3ccc(F)cc3)cccc2C1=O`, the inhibition was 3.18% (inactive).

In the case of `Cc1ccc(OCC(=O)Nc2ccc3oc(=O)ccc3c2)cc1`, the inhibition is 4.26% (inactive).

Regarding `O=C(Cc1ccsc1)N1CCN(S(=O)(=O)c2cccc(F)c2)CC1`, the inhibition was -3.87% (inactive).

For `CC1Cc2ccccc2N1C(=O)CN1CCCCC1` (centres undefined), the inhibition was 2.91% (inactive).

Regarding `CCN1CCN(CC(=O)N2c3ccccc3CC2C)CC1` (centres undefined), the inhibition is 22.6% (inactive).

`CN(Cc1cccc(F)c1)C(=O)C1CC(=O)N(c2ccc3c(c2)OCCO3)C1` (centres undefined): the inhibition was 4.27% (inactive).

`Cc1c(Cl)ccc(S(=O)(=O)N2CCN=C2c2ccccc2)c1Cl`: the inhibition was 4.68% (inactive).

For the molecule `Cc1cc(Cl)cc2sc(NC(=O)C3CC3)nc12`, the inhibition was 5.72% (inactive).

Consider `Cc1cc(Cl)cc2sc(NC(=O)c3ccco3)nc12`, for which the inhibition is 5.28% (inactive).

For `C/C(O)=C\c1nc2ccccc2oc1=O`, the inhibition is 18.1% (inactive).

As to `CCS(=O)(=O)CCSc1nc2ccccc2o1`, the inhibition is -5.63% (inactive).

Turning to `CCCCCN1C(C)=CC(=C(C#N)C#N)C=C1C`, the inhibition is 9.16% (inactive).

In the case of `Cc1cccc2sc(N(CCN(C)C)C(=O)c3ccc4ccccc4c3)nc12`, the inhibition is 5.08% (inactive).

Regarding `O=c1[nH]cc(S(=O)(=O)N2CCN(c3ccc(F)cc3)CC2)c(=O)[nH]1`, the inhibition is 2.66% (inactive).

For `Cc1cc(C(=O)Nc2nccs2)c2cc(F)ccc2n1`, the inhibition was 4.04% (inactive).

For the molecule `O=C(CNCc1ccco1)Nc1cc(S(=O)(=O)N2CCOCC2)ccc1N1CCCC1`, the inhibition was 24.8% (inactive).

For the molecule `O=C(Nc1cccc(S(=O)(=O)N2CCCCC2)c1)c1ccco1`, the inhibition was -7.5% (inactive).

For `Cc1ccc(S(=O)(=O)N2CCOCC2)cc1C(=O)NCc1cccnc1`, the inhibition is 5.2% (inactive).

As to `O=C(COC(=O)c1ccco1)Nc1cccc(S(=O)(=O)N2CCCCC2)c1`, the inhibition was 0.12% (inactive).

Take `Cc1ccc(S(=O)(=O)N2CCOCC2)cc1NC(=O)CNCc1ccccc1Cl`: the inhibition is 8.04% (inactive).

For `Cc1ccc(S(=O)(=O)N2CCCCC2)cc1NC(=O)c1ccco1`, the inhibition is 15.5% (inactive).

`COc1ccc(CNC(N)=O)cc1OC`: the inhibition was 5.81% (inactive).

For the molecule `CN(C)S(=O)(=O)c1ccc(NC(=O)CN2C(=O)NC3(CCCC3)C2=O)cc1`, the inhibition is 4.79% (inactive).

Regarding `CCCN(C(=O)c1c(CC)noc1C)c1c(N)n(Cc2ccccc2)c(=O)[nH]c1=O`, the inhibition is 7.17% (inactive).

With `CC1(NC(=O)N2CCCCC2)CCS(=O)(=O)C1` (centres undefined), the inhibition is 6.45% (inactive).

As for `O=C1CC(c2ccc(F)cc2)CC(O)=C1C=NCCN1CCNCC1` (centres undefined), the inhibition was 10.7% (inactive).

In the case of `COc1ccc(-c2csc3ncnc(N4CCN(c5ccccc5OC)CC4)c23)cc1`, the inhibition was 8.39% (inactive).

`O=C(OCC(=O)N1CCN(C(=O)c2ccco2)CC1)c1ccc(Cl)nc1`: the inhibition is 2.2% (inactive).

`COCCNC(=O)c1ccc(N2CC3CC(C2)c2cccc(=O)n2C3)c(NC(=O)c2cc(OC)cc(OC)c2)c1` (centres undefined): the inhibition is 10.3% (inactive).

For the molecule `COc1ccc(CNC(=O)C2CCC(=O)N(CC3CCCCC3)C2)cc1` (centres undefined), the inhibition was 8.55% (inactive).

For `O=C(NN1C(=O)c2ccccc2NC1c1ccc([N+](=O)[O-])o1)c1ccc(Br)cc1` (centres undefined), the inhibition is 5.26% (inactive).

In the case of `O=C(Cn1c(NCCO)nc2ccccc21)NCCc1ccccc1`, the inhibition is 0.41% (inactive).

Regarding `Nc1nnc(SCC(=O)N2CCN(c3ccccc3)CC2)s1`, the inhibition was 2.87% (inactive).

In the case of `Cc1nc(Cc2ccccc2)sc1CC#N`, the inhibition is -3.31% (inactive).

For `CC(C)CC(NC(=O)C(Cc1ccc(OCc2ccccc2)cc1)NC(=O)OC(C)(C)C)C(N)=O` (centres undefined), the inhibition was 10.6% (inactive).

`COc1ccc(CC(=O)Nc2nc(C)cs2)cc1`: the inhibition is 12% (inactive).

As to `Cc1csc(NC(=O)CSc2nc(C)cs2)n1`, the inhibition was 3.74% (inactive).

On to `COc1ccc(-n2nnnc2SCC(=O)N2CCN(C(=O)c3ccco3)CC2)cc1OC`, for which the inhibition was 7.68% (inactive).

Consider `CCCCNC(=O)CSc1nc2ccccc2n1S(=O)(=O)c1ccc(Br)cc1`, for which the inhibition was 2.01% (inactive).

For `Cc1ccsc1/C=N/n1c(-c2cc(-c3ccccc3)n[nH]2)n[nH]c1=S`, the inhibition is 11.8% (inactive).

`Cc1ccc(-c2n[nH]c(=S)n2/N=C/c2sccc2C)cc1`: the inhibition was 5.68% (inactive).

Consider `O=[N+]([O-])c1ccccc1/C=N/n1c(C(F)(F)F)n[nH]c1=S`, for which the inhibition was 16.4% (inactive).

Consider `Cc1n[nH]c(=O)n(N=Cc2cccs2)c1=O`, for which the inhibition is 7.77% (inactive).

For the molecule `Cc1cc(C)n(/N=C/c2cccc(O)c2)c(=O)c1C(N)=O`, the inhibition was 10.6% (inactive).

On to `S=c1[nH]nc(-c2cc(-c3ccccc3)n[nH]2)n1/N=C/c1cccs1`, for which the inhibition is 16.3% (inactive).

In the case of `O=[N+]([O-])c1ccccc1/C=N/n1c(-c2ccccc2)n[nH]c1=S`, the inhibition was 16.3% (inactive).

As to `Nc1nnnn1/N=C/c1cccc(O)c1`, the inhibition was 5.38% (inactive).

On to `C#CCOCCOCCOCCNc1nc(N2CCN(C(=O)[C@H](CCCCN)n3cc(CN)nn3)CC2)nc(N2CCN(C(=O)[C@H](CCCN=C(N)N)n3cc(C(N)[C@H](C)CC)nn3)CC2)n1` (some centres undefined), for which the inhibition was 7.55% (inactive).

With `C/C(=N/OC(=O)c1ccccc1Br)c1ccc(C)cc1`, the inhibition is 6.4% (inactive).

Take `O=C(CN1CCCCCC1)Nc1cc([N+](=O)[O-])ccc1Cl`: the inhibition is 5.34% (inactive).

For the molecule `Cc1cnc(NC(=O)c2cccc(S(=O)(=O)N3CCOCC3)c2)s1`, the inhibition was 1.86% (inactive).

For the molecule `O=C(CCCOc1ccc(Cl)cc1Cl)N/N=C/c1ccc(Cl)cc1`, the inhibition was 10.9% (inactive).

Turning to `O=C1CC2(CCN(C(=O)c3ccccc3[N+](=O)[O-])CC2)Oc2ccccc21`, the inhibition is -0.23% (inactive).

For the molecule `CCOC(=O)c1ccc(N2C(=O)[C@@H](c3ccccc3)[C@H]2c2ccccc2)cc1`, the inhibition was -2.09% (inactive).

Turning to `S=c1[nH]nc(-c2ccccn2)n1/N=C/c1ccc(Br)s1`, the inhibition is 18.4% (inactive).

`S=c1[nH]nc(-c2cc(-c3ccccc3)n[nH]2)n1/N=C/c1ccc(Br)s1`: the inhibition was 20.5% (inactive).

The values are drawn from PubChem BioAssay AID624330 (Southern Research Specialized Biocontainment Screening …, 2012).
